Hits are enriched below; roughly 17% of the tested compounds scored in any of these assays.
TGFb inhibitor – TGF-b pathway inhibition | HepG2 CAGA-GFP TGF-b/SMAD3 reporter, GFP fluorescence, 18 h; TGF-beta stimulated, 500 pg/mL final | actives 1.2% (n = 410,000) | Potency, µM (highest dose often 46.1 µM), without a hit: at the highest dose activity, negative = inhibition, usual class: inhibitors; note: % is set by controls: 0 for no effect and ±100 for the full control effect; nearly all actives have a fitted effect of over 65% in size
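Smad-responsive CAGA-GFP expression was quantified in HEPG2 cells exposed to compounds and 500 pg/mL final TGF-beta for 18 h at 37 degrees C; unstimulated wells defined full inhibition.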
DT40 TDP1 no CPT – qHTS for Inhibitors of human tyrosyl-DNA phosphodiesterase 1 (TDP1): qHTS in cells in absence of CPT. DT40 Tdp1-/- hTDP1 cells, no CPT, ATP luminescence, 48 h. Potency, µM (top dose mostly 46.2 µM), for the others: top-dose activity change, negative = growth inhibition, hits mostly inhibitors. actives 15% (n = 420,000). AID 686978, 2013; note: % is set by controls: 0 for no effect and ±100 for the full control effect; nearly all actives have a fitted effect of over 55% in size
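Growth kinetics read by CellTiter-Glo luminescence after ≥48 hr at 37 °C. Cells: DT40 Tdp1-/- stably carrying human TDP1, 400 per well, compound exposure in the absence of CPT (DMSO vehicle).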
HepG2 tox – kills HepG2 cells in TGF-b inhibitor counter-screen | AID 588856 | HepG2 CAGA-GFP viability, ATP luminescence, 18 h | Potency, µM (titrated, usually from 46.1 µM), without a hit: at the highest dose activity change, negative = cytotoxicity, hits mostly cytotoxic | actives 0.76% (n = 410,000)
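HepG2 CAGA-GFP cells (1000/well, DMEM with 1% FBS) received compound, then TGF-beta at 500 pg/mL final, and were incubated 18 hours at 37 degrees C. Viability was read by CellTiter-Glo luminescence. Media-only wells were set as complete cell-killing and DMSO as no toxicity.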
TDP1 cell CPT – growth inhibition of DT40 Tdp1-/-;hTDP1 cells with camptothecin (screen for TDP1 inhibitors) | chicken DT40 Tdp1-/-;hTDP1 cells + 20 nM CPT, ATP luminescence, 48 h | Potency, µM (top dose mostly 46.2 µM), without a hit: at the top dose activity change, negative = growth inhibition, hits mostly inhibitors | actives 12% (n = 420,000) | AID 686979; note: % is set by controls: 0 for no effect and ±100 for the full control effect; nearly all actives have a fitted effect of over 55% in size
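Chicken DT40 Tdp1-/- cells stably complemented with human TDP1 were seeded at 400 cells/well in medium containing 20 nM camptothecin, exposed to pin-transferred compounds, and grown at 37 °C for at least 48 hr. Viability was read as ATP luminescence.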
ATXN2 expr inh – inhibitors of ATXN2 expression | HEK-293 ATXN2-luciferase reporter, luminescence, 24 h | Potency, µM (series often up to 57 µM), for the others: top-dose activity change, negative = inhibition, hits mostly inhibitors | actives 0.72% (n = 360,000) | AID 1745845; note: % is set by controls: 0 for no effect and ±100 for the full control effect; nearly all actives have a fitted effect of over 55% in size
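qHTS (up to 57 uM final) was run with 24 h compound exposure of reporter cells at 37 °C. Each well was multiplexed: SteadyGlo luminescence measured ATXN2-luciferase expression after a fluorogenic Gly-Phe-AFC viability readout (25 uM final).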
ATXN viability – cell viability loss in ATXN counter-screen. S2 cells (HEK-293 line with an ATXN2-luciferase reporter) viability, CellTiter-Fluor protease fluorescence, 24 h. Potency, µM (top dose mostly 56.7 µM), most hits filed as cytotoxic. actives 0.49% (n = 400,000). AID 651635; note: nearly all actives have a fitted effect of over 40% in size
* = called active by the depositor; i = inactive; ? = inconclusive; . = no result given; [ ] = dose if it differs, or a comment. Calls come from the whole dose curve; as a rule, active = well fitted curve in the direction sought with a large enough effect; inconclusive = small, poorly fitted or top-dose-only effect, or another doubt; inactive = no such curve, though single readings can be large; an effect the other way counts as inactive or inconclusive. Potency is the fitted concentration of half-maximal effect.

SMILES	TGFb inhibitor	DT40 TDP1 no CPT	HepG2 tox	TDP1 cell CPT	ATXN2 expr inh	ATXN viability
COc1cccc(C(=O)N(Cc2nc(-c3ccc(Cl)cc3)no2)C(C)C)c1OC	?	20.6µM*	-31.4%	18.4µM*	-33.3%	i
O=C(CN1CCCCC1)Nc1cc(S(=O)(=O)N2CCOCC2)ccc1N1CCCC1	26.0%	-16.9%	-1.0%	-19.1%	.	?
COc1ccc2c(c1)sc(=N)n2C	19.6%	18.4µM*	-0.6%	18.4µM*	-2.0%	i
C=CCn1c2ccccc2c2nnc(SCCN3CCCCC3)nc21	1.0%	18.4µM*	-16.1%	-25.9%	.	?
CC1CCN(C(=O)C(C)OC(=O)c2ccc(S(C)(=O)=O)c([N+](=O)[O-])c2)CC1 (stereo not drawn)	10µM*	2.24µM*	-76.8%	0.891µM*	.	.
O=C(NCCc1ccc(Cl)cc1)c1cnccn1	1.1%	14.0%	1.6%	1.4%	19.8%	i
Cc1c(CCO)c(=O)[nH]n1S(=O)(=O)c1ccc(F)cc1	-0.7%	3.4%	-0.8%	-0.9%	3.0%	i
CC(NC(=O)c1ccc(F)cc1)c1ccc2c(c1)CCCC2 (stereo not drawn)	?	13µM*	-9.1%	20.6µM*	7.6%	?
COc1ccc(OC)c(S(=O)(=O)N2Cc3ccccc3CC2C(=O)Nc2ccc(C(C)=O)cc2)c1 (stereo not drawn)	.	10.3µM*	-2.0%	?	.	.
COC(=O)C1C=CC(OC2OC(COC(C)=O)C(OC(C)=O)C(OC(C)=O)C2OC(C)=O)n2c(=O)n(-c3ccccc3)c(=O)n21 (stereo not drawn)	?	0.82µM*	-85.9%	0.731µM*	?	?
COc1cccc(C(=O)Nc2nnc(-c3cccs3)o2)c1	-24.3%	?	-26.3%	16.4µM*	?	28.2µM*
OCCN1CCN(C2CCC(c3ccc(F)cc3)c3ccc(F)cc32)CC1 (stereo not drawn)	20µM*	8.2µM*	i	?	25.1µM*	?
COc1cccc(CCN2CCC(CNS(=O)(=O)c3cc(-c4cc(C)no4)ccc3C)CC2)c1	15.8µM*	?	-109.6%	?	.	?
CCc1cccc(-n2c(=O)c3cccnc3n2CC(=O)Nc2c(C)cc(C)cc2C)c1	6.1%	23.1µM*	6.7%	?	.	.
Cc1ccc2[nH]c(=O)c(CN(Cc3cccs3)C(=S)NCC3CCCO3)cc2c1 (stereo not drawn)	5.7%	13µM*	-5.0%	?	0.3%	i
CN(C(=O)C=Cc1ccccc1)c1ccccc1	-3.5%	-22.7%	-9.0%	-5.4%	32.0%	i
CCC(=O)Nc1nc2ccc(NC(=O)c3cc(OC)c(OC)c(OC)c3)cc2s1	36.6%	20.6µM*	-18.9%	?	-13.0%	i
COc1ccc(NC(=O)c2ccc(-c3ccc([N+](=O)[O-])cc3)o2)cc1OC	-14.3%	16.4µM*	-4.0%	13µM*	-34.7%	?
COc1ccc(CCN=c2c([N+](=O)[O-])nn(-c3cccc(C)c3)n2O)cc1OC	?	?	-37.0%	10.3µM*	.	?
Cc1ccc(C)c(N2CCN(c3ncnc4c3nc3n4CCCCC3)CC2)c1	0.0%	?	-29.8%	?	6.1%	i
c1ccc(-c2cn3nc4c(nc3n2)CCCC4)cc1	-1.2%	?	-31.4%	?	5.62µM*	.
C#CCOCCOCCOCCNc1nc(N2CCN(C(=O)CCCCCCCCCCNC(=O)[C@H](CCCCN)n3cc(CCO)nn3)CC2)nc(N2CCN(C(=O)CCCCCCCCCCNC(=O)[C@H](CCCCN)n3cc(CCO)nn3)CC2)n1	?	?	-23.7%	?	-8.2%	?
Cc1ccnc2ccc(N)cc12	-10.2%	?	-28.6%	?	.	.
O=C(Cc1nn[nH]n1)Nc1cc(Cl)cc(Cl)c1	3.6%	-25.1%	-4.5%	1.6%	.	i
CCc1ccc([C@@H]2C[C@H]3[C@@H](CN2S(=O)(=O)c2ccc(C)cc2)C(=O)C[C@@H](c2ccc(C)cc2)N3S(=O)(=O)c2ccc(C)cc2)cc1	4.9%	?	-16.4%	-8.6%	9.9%	i
SMILES	TGFb inhibitor	DT40 TDP1 no CPT	HepG2 tox	TDP1 cell CPT	ATXN2 expr inh	ATXN viability
O=C(NCCc1ccc(Cl)cc1)c1ccc(S(=O)(=O)N2CCCC2)cc1	-19.2%	?	-0.5%	?	-15.5%	i
Cc1nnc(NC(=O)CSc2nc(C(C)C)nc3sc(C)c(C)c23)s1	4.4%	8.2µM*	-2.7%	?	-9.9%	i
COc1ccc(C(=O)Nc2ccc(N3CCN(C(=O)c4cccs4)CC3)cc2)cc1Br	-15.6%	18.4µM*	-14.6%	20.6µM*	.	i
CC1C(=O)N(Cc2cn(CC3CCCCC3)nn2)CCS(=O)(=O)N1Cc1ccc(-c2ccncc2)cc1 (stereo not drawn)	-26.2%	-1.5%	-43.2%	-29.9%	-11.0%	i
COc1cc(OC)c(C(=O)Nc2cccc3ccccc23)cc1OC	-14.7%	?	6.0%	?	.	i
Cc1csc2nc(-c3cccc(NC(=O)c4ccccc4F)c3)cn12	-1.7%	?	-50.9%	?	-8.0%	i
COC(=O)c1ccc(CSc2nc3c(c(=O)[nH]2)CCC3)cc1	-3.2%	20.6µM*	-3.3%	?	8.1%	i
COc1ccccc1CC(=N)N1C[C@@H]2C(=O)CCC(c3ccccc3)(c3ccccc3)[C@@H]2C1	.	21.1µM*	.	11.9µM*	.	.
Cc1c(C(C)NC(=O)c2cc(COc3cccc4cnccc34)on2)cnn1C (stereo not drawn)	-10.2%	13µM*	-22.3%	23.1µM*	.	i
O=C(CN1CCCCC1)N/N=C/c1ccc(Cl)cc1	1.0%	-3.9%	-28.9%	4.6%	.	?
COc1ccc(C(=O)C2CCN(C(=S)NCCc3ccccc3)CC2)cc1	4.2%	-22.4%	-9.5%	-4.6%	0.1%[11.3 µM]	i
COc1ccc(-c2ccc(C(=O)C3CC3)cc2)cc1	-1.2%	-11.6%	-2.0%	43.1%	66.1%	i
Cc1ccc(-c2noc(CN(C(=O)C(c3ccccc3)c3ccccc3)C(C)C)n2)cc1	0.0%	14.6µM*	6.1%	18.4µM*	-19.0%	i
C[C@@H]1CN([C@H](C)CO)C(=O)CCCn2nncc2CO[C@H]1CN(C)Cc1ccccc1C(=O)O	1.2%	0.0%	-18.2%	-17.2%	12.5%	i
CC(=O)Nc1cccc(N/C(N)=N/c2nc(C)cc(C)n2)c1	-15.8%	-12.1%	-11.4%	25.9µM*	-12.1%	i

Source: PubChem
